{"source": "PubChem BioAssay (NCI)", "experiment": "NCI Yeast Anticancer Drug Screen. Data for the rad50EPP+ strain (AID 151);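 note: 0% = growth of vehicle-treated control cultures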", "details": "S. cerevisiae rad50 mutant strain, stronger effect = higher value", "protocol": "Growth inhibition of yeast strains with defined genetic alterations is measured as a screen for potential anti-cancer activity. Selected strains with alterations in DNA damage repair or cell cycle control were exposed to compounds and growth inhibition was measured relative to vehicle treated controls. The strain used in this assay is rad50EPP+", "note": "About 79,000 compounds went through this panel and 15% of them were active in at least one assay; those are over-represented in the sample as a whole. Values without a mark were called inactive. Activity calls are given as the source filed them. Cut-off read from the data, not from the text of the source: active = growth inhibition above about 70%; inactive = the rest.", "data": [{"smiles": "O=C1Nc2ccc(Br)cc2C1=Nc1cccnc1", "values": [{"measurement": "growth inhibition", "setting": "at 1.2 µM", "value": 3, "unit": "%"}, {"measurement": "growth inhibition", "setting": "at 3.7 µM", "value": -9, "unit": "%"}, {"measurement": "growth inhibition", "setting": "at 11.0 µM", "value": -8, "unit": "%"}, {"measurement": "growth inhibition", "setting": "at 33.0 µM", "value": -3, "unit": "%"}, {"measurement": "growth inhibition", "setting": "at 100.0 µM", "value": 16, "unit": "%"}]}, {"smiles": "O=C(O)c1ccc2cc(Cl)c3ccccc3c2c1", "values": [{"measurement": "growth inhibition", "setting": "at 1.2 µM", "value": 3, "unit": "%"}, {"measurement": "growth inhibition", "setting": "at 3.7 µM", "value": 9, "unit": "%"}, {"measurement": "growth inhibition", "setting": "at 11.0 µM", "value": 17, "unit": "%"}, {"measurement": "growth inhibition", "setting": "at 33.0 µM", "value": 24, "unit": "%"}, {"measurement": "growth inhibition", "setting": "at 100.0 µM", "value": 21, "unit": "%"}]}, {"smiles": "COc1ccc(N=c2cc(-c3ccccc3)oc3ccccc23)cc1", "values": [{"measurement": "growth inhibition", "setting": "at 1.2 µM", "value": -1, "unit": "%"}, {"measurement": "growth inhibition", "setting": "at 3.7 µM", "value": -3, "unit": "%"}, {"measurement": "growth inhibition", "setting": "at 11.0 µM", "value": -5, "unit": "%"}, {"measurement": "growth inhibition", "setting": "at 33.0 µM", "value": -2, "unit": "%"}, {"measurement": "growth inhibition", "setting": "at 100.0 µM", "value": 16, "unit": "%"}]}, {"smiles": "COc1ccc(-c2cc(-c3cc(C)cc(Cl)c3O)nc3[nH]c(=S)[nH]c(=S)c23)cc1", "values": [{"measurement": "growth inhibition", "setting": "at 1.2 µM", "value": 3, "unit": "%"}, {"measurement": "growth inhibition", "setting": "at 3.7 µM", "value": -5, "unit": "%"}, {"measurement": "growth inhibition", "setting": "at 11.0 µM", "value": -14, "unit": "%"}, {"measurement": "growth inhibition", "setting": "at 33.0 µM", "value": -15, "unit": "%"}, {"measurement": "growth inhibition", "setting": "at 100.0 µM", "value": -15, "unit": "%"}]}, {"smiles": "COC(=O)C(=O)CC(=O)c1cccc(OC)c1", "values": [{"measurement": "growth inhibition", "setting": "at 1.2 µM", "value": -10, "unit": "%"}, {"measurement": "growth inhibition", "setting": "at 3.7 µM", "value": -23, "unit": "%"}, {"measurement": "growth inhibition", "setting": "at 11.0 µM", "value": -7, "unit": "%"}, {"measurement": "growth inhibition", "setting": "at 33.0 µM", "value": 32, "unit": "%"}, {"measurement": "growth inhibition", "setting": "at 100.0 µM", "value": 26, "unit": "%"}]}, {"smiles": "BrC1C2CCC3OC3C12", "note": "(stereo not given)", "values": [{"measurement": "growth inhibition", "setting": "at 1.2 µM", "value": 9, "unit": "%"}, {"measurement": "growth inhibition", "setting": "at 3.7 µM", "value": 27, "unit": "%"}, {"measurement": "growth inhibition", "setting": "at 11.0 µM", "value": "70% (active)"}, {"measurement": "growth inhibition", "setting": "at 33.0 µM", "value": "89% (active)"}, {"measurement": "growth inhibition", "setting": "at 100.0 µM", "value": "96% (active)"}]}, {"smiles": "O=C(O)c1c2ccc(Cl)cc2nc2[nH]c(=O)[nH]c(=O)c12", "values": [{"measurement": "growth inhibition", "setting": "at 1.2 µM", "value": -13, "unit": "%"}, {"measurement": "growth inhibition", "setting": "at 3.7 µM", "value": -46, "unit": "%"}, {"measurement": "growth inhibition", "setting": "at 11.0 µM", "value": -10, "unit": "%"}, {"measurement": "growth inhibition", "setting": "at 33.0 µM", "value": 28, "unit": "%"}, {"measurement": "growth inhibition", "setting": "at 100.0 µM", "value": 50, "unit": "%"}]}, {"smiles": "CC(=O)O[C@H]1CC[C@@]2(C)C(=CC[C@@H]3C2CC[C@]2(C)C(=O)NC(=O)CC32)C1", "note": "(stereo not given in full)", "values": [{"measurement": "growth inhibition", "setting": "at 1.2 µM", "value": -8, "unit": "%"}, {"measurement": "growth inhibition", "setting": "at 3.7 µM", "value": 0, "unit": "%"}, {"measurement": "growth inhibition", "setting": "at 11.0 µM", "value": 25, "unit": "%"}, {"measurement": "growth inhibition", "setting": "at 33.0 µM", "value": 54, "unit": "%"}, {"measurement": "growth inhibition", "setting": "at 100.0 µM", "value": 27, "unit": "%"}]}]}
